# Compound activity as filed in PubChem BioAssay.
# This is a sample that favours compounds with a hit; in the whole collection about 3.6% have one here.
# KKLEB tox – reduces viability of KKLEB cystic fibrosis airway cells | KKLEB CF airway cells viability, ATPlite luminescence, overnight; hits give low values; cells stimulated with P. aeruginosa culture filtrate | activity change (cytotoxicity), % at 5 µM | 360,000 compounds, 0.36% hits | AID 602141;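 active = corrected activity change at or below -50% at 5 µM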
# CF NFkB inh – cystic fibrosis NF-kB activation inhibition | KKLEB NF-kB-GFP reporter, PAF-induced, GFP fluorescence overnight | inhibition, % at 5 µM | 360,000 compounds, 0.86% hits;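 active = at least 50% inhibition at 5 µM, scaled per plate between neutral and stimulator controls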;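 also: PAF is a Pseudomonas aeruginosa culture filtrate used as stimulus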
# Mdm2-MdmX inh – inhibitors of human Mdm2/MdmX interaction | SaOS-2 split-luciferase Mdm2/MdmX complementation, luminescence | inhibition, % at 8 µM | 330,000 compounds, 3% hits | AID 485346;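 active = inhibition of at least 50% at 8 µM in the primary screen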
# Target sequence (O15151 whole entry, looked up): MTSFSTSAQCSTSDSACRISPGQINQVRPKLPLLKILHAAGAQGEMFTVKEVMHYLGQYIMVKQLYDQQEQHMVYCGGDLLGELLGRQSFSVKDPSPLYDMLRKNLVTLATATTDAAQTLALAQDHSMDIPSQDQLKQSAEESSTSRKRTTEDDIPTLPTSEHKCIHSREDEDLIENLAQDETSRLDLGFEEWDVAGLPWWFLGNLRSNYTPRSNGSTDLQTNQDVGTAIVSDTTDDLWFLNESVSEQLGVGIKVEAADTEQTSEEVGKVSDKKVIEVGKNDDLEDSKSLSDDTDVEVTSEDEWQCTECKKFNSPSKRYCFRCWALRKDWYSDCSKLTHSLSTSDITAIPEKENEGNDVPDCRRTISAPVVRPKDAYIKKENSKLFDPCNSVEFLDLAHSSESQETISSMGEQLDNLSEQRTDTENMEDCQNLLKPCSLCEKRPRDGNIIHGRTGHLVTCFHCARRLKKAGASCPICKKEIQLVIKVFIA
# Target sequence (Q00987 whole entry, looked up): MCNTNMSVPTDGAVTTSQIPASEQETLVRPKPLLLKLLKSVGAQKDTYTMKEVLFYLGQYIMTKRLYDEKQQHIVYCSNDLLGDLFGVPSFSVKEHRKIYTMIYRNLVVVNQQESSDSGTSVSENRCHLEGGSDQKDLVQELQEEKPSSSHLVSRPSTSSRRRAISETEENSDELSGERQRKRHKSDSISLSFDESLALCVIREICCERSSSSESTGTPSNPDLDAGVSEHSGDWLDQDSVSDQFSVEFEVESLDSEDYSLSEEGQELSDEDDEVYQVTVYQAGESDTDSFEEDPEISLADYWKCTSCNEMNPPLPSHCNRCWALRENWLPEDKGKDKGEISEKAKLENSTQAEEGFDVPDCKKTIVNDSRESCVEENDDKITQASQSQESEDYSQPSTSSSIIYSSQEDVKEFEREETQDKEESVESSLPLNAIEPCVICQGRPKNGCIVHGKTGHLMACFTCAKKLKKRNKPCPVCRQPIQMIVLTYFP
# Peg3 prom inh – inhibitors of Peg3 promoter | HeLa PEG-Prom luciferase reporter, luminescence, overnight | inhibition, % at 20 µM | 360,000 compounds, 1.7% hits;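 active = inhibition of at least 50% at 20 µM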
# HSP90 refold inh – HSP90 refolding inhibition in rabbit reticulocyte lysate; luciferase refolding luminescence, 3 h; inhibition, % at 5.6 µM; 290,000 compounds, 0.91% hits;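 active = inhibition above the screen-wide mean plus 3 SD, computed separately per campaign, cut at about 16% in these data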;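 also: inhibitors lower the luminescence because luciferase stays unfolded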
# LGR2 antag – inhibitors of bursicon-induced Drosophila LGR2 receptor cAMP signaling; HEK293 LGR2, CRE-luciferase, bursicon-stimulated, 4 h; inhibition, % at 9.99 µM; 380,000 compounds, 0.35% hits; AID 720647;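 active = drop in luminescence signal, shown as inhibition above about 50% in the replicate tests, limit read from the data, passing the limit was not always enough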;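 also: agonist challenge used bursicon conditioned medium at about half maximal strength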
# Hits are given with their value; i = inactive; nt = no result shown.
SMILES,KKLEB tox,CF NFkB inh,Mdm2-MdmX inh,Peg3 prom inh,HSP90 refold inh,LGR2 antag
CN(C)CCNC(=O)c1cccc2nc3c(ccc4ccccc43)nc12,i,i,nt,98,nt,i
Cc1c(/N=C(\[O-])Nc2ccc(Br)cc2)sn[n+]1C,i,i,i,i,i,82
CC(=O)N(C)C[C@@H]1[C@H](c2ccc(-c3ccccc3F)cc2)[C@H](CO)N1C(C)=O,nt,nt,nt,nt,nt,i
NC(=O)c1cccc(Nc2nc(C(N)Cc3ccc(C(F)(F)F)cc3)cs2)n1 (configuration not stated),i,i,nt,i,nt,i
Cc1ccc(NC(=O)c2ccc(NCCc3ccccc3)c([N+](=O)[O-])c2)cc1F,-50.3,i,i,i,i,i
CN(C)C(=O)C[C@H]1CC[C@@H](NC(=O)NC2CCCCC2)[C@@H](CO)O1,nt,nt,nt,nt,nt,i
CC(C)NC(=O)N[C@H]1CC[C@H](CCNC(=O)C2CCOCC2)O[C@@H]1CO,nt,nt,nt,nt,nt,i
CC(C)NC(=O)N(C)C[C@@H]1Oc2ncc(-c3ccccc3F)cc2C(=O)N([C@@H](C)CO)C[C@H]1C,nt,nt,nt,nt,nt,i
Cn1nc(-c2ccc(N3CCOCC3)c(NC(=O)COc3ccccc3)c2)c2ccccc2c1=O,nt,nt,nt,nt,i,nt
CCN(CC)S(=O)(=O)c1ccc(N2CCOCC2)c(NC(=O)c2cccc3ccccc23)c1,i,i,i,i,i,i
COC1=Nc2ccccc2N2CCN=C12,i,i,nt,i,nt,i
COc1cc(/C=C/c2ccc3c(Br)cc(Br)c(O)c3n2)ccc1O,i,i,nt,i,i,i
Cc1ccc2[nH]c3c(c2c1)CCCC3NCCO (configuration not stated),i,i,i,51.6,i,i
O=C(Nc1cccc(C(F)(F)F)c1)c1ccc2nc(-c3ccco3)c(-c3ccco3)nc2c1,i,i,i,50.1,i,nt
O=C(CCCCCNc1nc(=S)[nH]c2ccccc12)N1CCN(c2ccccn2)CC1,i,i,i,56,i,nt
Cc1ccc2oc3ccccc3c(=O)c2c1,i,i,nt,i,nt,i
C[C@@H]1CN([C@@H](C)CO)C(=O)c2ccccc2-c2ccccc2CO[C@H]1CN(C)C(=O)CCN(C)C,nt,nt,nt,nt,nt,i
CS(=O)(=O)Nc1ccc([N+](=O)[O-])cc1Oc1ccccc1,i,68.7,i,i,i,i
CCn1c(=O)c(C(=O)Nc2nc3ccccc3[nH]2)c(O)c2ccccc21,-90,89,i,i,i,nt
Cc1cccc(N=C2NC(=O)S/C2=C\c2ccco2)c1,i,i,i,i,i,i
Cc1cccc(N(Cc2ccccc2)C(=O)CCl)c1,-106.6,95.8,nt,59.3,i,i
COc1cc(NC(=O)c2cc3nc(-c4ccccc4)cc(-c4ccccc4)n3n2)cc(OC)c1OC,i,i,i,57.1,i,nt
COc1cc(C(=O)N2CCC(NC(=O)C(Cc3ccccc3)NC(C)=O)CC2)cc(OC)c1OC (configuration not stated),i,i,i,57.8,i,nt
COc1ccc(/C=N/NC(=O)c2ccc(NS(=O)(=O)c3cccs3)cc2)cc1,i,i,i,104.3,nt,i
CC(Nc1nc(N2CCNCC2)nc2ccccc12)c1ccccc1 (configuration not stated),i,i,i,102,i,i
SMILES,KKLEB tox,CF NFkB inh,Mdm2-MdmX inh,Peg3 prom inh,HSP90 refold inh,LGR2 antag
Cc1nn(C)cc1NC(=O)C[C@@H]1CC[C@H]2[C@@H](COc3ccc(NC(=O)C(C)C)cc3C(=O)N2C)O1,nt,nt,nt,nt,nt,i
Fc1ccccc1-c1ccc(/C=N/Nc2nc3ccccc3[nH]2)o1,-55.2,i,i,i,i,i
COc1ccc(CN(C)C[C@@H]2OCCCC[C@@H](C)Oc3ccc(NC(=O)CCCN(C)C)cc3C(=O)N([C@@H](C)CO)C[C@@H]2C)cc1,nt,nt,nt,nt,nt,i
CCOc1ccc(N2C(=O)CC(Sc3nc(C)cc(C)n3)C2=O)cc1 (configuration not stated),i,i,i,i,i,i
Nc1cc(N)cc(-c2nc3ccccc3o2)c1,i,i,i,i,nt,i
COc1ccc(S(=O)(=O)N(C)C[C@@H]2Oc3ncc(C#Cc4ccccc4)cc3C(=O)N([C@H](C)CO)C[C@@H]2C)cc1,nt,nt,nt,nt,nt,i
C[C@H](CO)N1C[C@H](C)[C@H](CN(C)C(=O)C2CC2)Oc2cc(C#CC3CCCC3)ccc2S1(=O)=O,nt,nt,nt,nt,nt,i
CCOC(=O)N1CCN(C(=O)C2CCN(C(=O)c3ccccc3C)CC2)CC1,i,i,nt,106.8,nt,i
CCOc1ccc(OCC(=O)c2c(O)c3ccccc3oc2=O)cc1,i,i,i,i,i,nt
CCn1c(O)c(/C=N/N=C/c2ccccc2)c2ccc(C3=NNC(=O)CC3)cc21,i,i,i,50,i,nt
CCN(CC)S(=O)(=O)c1ccc(N2CCOCC2)c(NC(=O)c2cc(-c3ccccn3)nc3ccccc23)c1,-89,97,nt,62,i,i
Cc1ccc(-c2cc(C(=O)N3N=C(C(F)F)CC3(O)C(F)F)c3ccccc3n2)cc1C (configuration not stated),-50,52,i,i,i,nt
Cc1cc(-c2nn(-c3ccccc3)cc2/C=C2\SC(N)=NC2=O)ccc1OC(C)C,i,i,i,78,i,nt
CCc1ccc(/C=C/C(=O)c2ccc(S(=O)(=O)N(C)C)cc2)cc1,i,i,i,54.2,i,i
c1ccc2c(c1)nnn1c3ccccc3nc21,nt,nt,i,nt,i,nt
CCC(=O)Nc1cccc(-c2nc3ccc(C)cc3o2)c1,i,i,i,i,i,i
CN1C(=O)c2cc(NC(=O)Nc3ccccc3Cl)ccc2OC[C@@H]2O[C@@H](CC(=O)NCCCN3CCOCC3)CC[C@@H]21,nt,nt,nt,nt,nt,i
CCCS(=O)(=O)c1nnnn1-c1cccc(OC)c1,i,90,nt,102,i,nt
CN(C)CCNC(=O)c1ccc(Sc2ccc(Br)cc2)c([N+](=O)[O-])c1,i,i,i,94,i,i
CC(OC(=O)c1ccc(Cl)c([N+](=O)[O-])c1)C(=O)N1CCN(Cc2ccccc2)CC1 (configuration not stated),i,i,i,78,nt,i
Cc1cc(NC(=O)CSc2nc3cc(Cl)ccc3o2)no1,i,i,i,i,i,i
COC(=O)/C(=C(/F)Sc1cc(C)c(O)c(C)c1)C(F)(F)F,i,i,i,63,i,nt
CC(=O)Oc1ccc(-c2nc3ccccc3c(=O)o2)cc1,i,i,i,77,i,i
CC(C)c1ccc(-n2c(-c3ccccc3)c[n+]3c2CCc2ccccc2-3)cc1,-54,51,nt,68,i,54
CCCC(=O)Nc1ccc2c(c1)OC[C@@H](C)N(Cc1ccccc1F)C[C@H](C)[C@H](OC)CN(C)C2=O,nt,nt,nt,nt,nt,i
CN(CCNC(=O)c1c[nH]c2c1ccc1ccccc12)CCNC(=O)c1c[nH]c2c1ccc1ccccc12,i,i,nt,97,nt,nt
O=C(CCc1ccc(O)cc1)NN=Cc1ccc2c(c1)OCO2,i,i,nt,i,nt,i
